Screening data as filed in PubChem BioAssay.
USP10 block: inhibitors of human USP10 deubiquitinase; 47,000 compounds, 1.1% hits; Q14694; AID 1645856; inhibition, % at 20 µM; purified USP10, Ub-rhodamine fluorescence, 60 min
UCHL1 inh: human UCHL1 deubiquitinase inhibition; AID 1645859; purified UCHL1, Ub-rhodamine cleavage fluorescence; P09936; 47,000 compounds, 0.2% hits; inhibition, % at 20 µM
Target sequence (P09936 whole entry, looked up): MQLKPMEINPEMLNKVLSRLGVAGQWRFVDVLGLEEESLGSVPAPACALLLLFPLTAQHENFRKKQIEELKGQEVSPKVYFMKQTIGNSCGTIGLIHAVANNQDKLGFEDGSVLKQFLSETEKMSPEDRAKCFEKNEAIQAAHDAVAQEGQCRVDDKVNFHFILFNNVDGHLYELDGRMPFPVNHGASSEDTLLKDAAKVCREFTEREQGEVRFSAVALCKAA
USP7 block: blocks human USP7 ubiquitin-rhodamine cleavage; purified USP7, Ub-rhodamine cleavage fluorescence; 47,000 compounds, 0.3% hits; Q93009; inhibition, % at 20 µM
A number is an active result. Only some compounds are listed: those with a hit (about 1.2% of all), similar ones and a draw of the others. Rule as the data show it: active = inhibition above about 30%; inactive = the rest.

For Cn1c(=O)n([C@@H](Cc2ccccc2)C(=O)NCc2ccc(F)cc2)c(=O)c2ccccc21 the results were USP10 block inactive, UCHL1 inh inactive and USP7 block inactive.
Screening COc1ccccc1CNC(=O)CCCCn1c(=O)c2ccccc2n(CC(=O)NCCC2=CCCCC2)c1=O returned USP10 block inactive, UCHL1 inh inactive and USP7 block inactive.
For COc1ccc(C(=O)C(C)OC(=O)c2cccc(S(=O)(=O)Nc3cc([N+](=O)[O-])ccc3OC)c2)c(OC)c1 (stereo unspecified) the results were USP10 block 37.1, UCHL1 inh inactive and USP7 block inactive.
For O=C(O)CCCCc1cc(O)cc(O)c1 the results were USP10 block inactive, UCHL1 inh inactive and USP7 block inactive.
`Cc1cc(NC(=O)CSc2ncc(-c3cccc([N+](=O)[O-])c3)n2-c2cccc(Cl)c2)no1` gave USP10 block 64, UCHL1 inh inactive and USP7 block inactive.
For CCOC(=O)C(CC)Sc1nc(N)c(NC(=O)c2ccco2)c(=O)[nH]1 (stereo unspecified) the results were USP10 block inactive, UCHL1 inh inactive and USP7 block inactive.
CCCCCCCc1cc(OC(=O)c2c(CCCCCCC)cc(O)cc2O[C@@H]2O[C@H](CO)[C@@H](O)[C@H](O)[C@H]2O)cc(O)c1C(=O)O was read as USP10 block 101, UCHL1 inh 88 and USP7 block 101.
Screening COc1cccc2cc(C(=O)NCc3cnn4ccccc34)oc12 returned USP10 block inactive, UCHL1 inh inactive and USP7 block inactive.
`Cc1cccc(C)c1NC(=O)CN1C(=O)C2CCCC2=Nc2ccccc21` (stereo unspecified) gave USP10 block inactive, UCHL1 inh inactive and USP7 block inactive.
Screening O=[N+]([O-])c1ccc2c(c1)nc1n2CCN(Cc2ccco2)C1 returned USP10 block inactive, UCHL1 inh inactive and USP7 block inactive.
`Cc1ccccc1Nc1nc(-c2cnc(N3CCOCC3)nc2C)cc(=O)[nH]1` gave USP10 block inactive, UCHL1 inh inactive and USP7 block inactive.
`O=C(/C=C/c1ccccc1)OCC(=O)c1ccc(Cl)cc1` gave USP10 block inactive, UCHL1 inh inactive and USP7 block inactive.
Screening COc1cccc(NC(=O)CCc2c(C)nc3c(c2C)c(=O)n(C)c(=O)n3C)c1 returned USP10 block inactive, UCHL1 inh inactive and USP7 block inactive.
`c1ccc(-c2cc(CSc3nc4ccccc4[nH]3)no2)cc1` gave USP10 block inactive, UCHL1 inh inactive and USP7 block inactive.
Screening C=C[C@]1(C)CC[C@]2(C)[C@@H](C1)[C@@H](O)C[C@H]1[C@]3(C)CCC[C@@]12OC3=O returned USP10 block 38, UCHL1 inh inactive and USP7 block inactive.
`CC1NC(=O)C(CC(N)=O)NC(=O)C(C(C)O)NC(=O)C(Cc2ccc(O)cc2)NC(=O)C(C(C)C)NC(=O)C(NC(=O)CC(O)CCCCCCCCCCCCN=C(N)N)C(C)OC1=O` (stereo unspecified) gave USP10 block inactive, UCHL1 inh inactive and USP7 block inactive.
COc1cc(NC(=O)CSc2nnc(-c3cc4ccccc4n3C)o2)cc(OC)c1 was read as USP10 block inactive, UCHL1 inh inactive and USP7 block inactive.
Screening COc1ccc(NC(=O)Cn2c(=O)n(CCCC(=O)NC3CCN(Cc4ccccc4)CC3)c(=O)c3ccccc32)cc1Cl returned USP10 block inactive, UCHL1 inh inactive and USP7 block inactive.
For COc1ccc(CN2CC[C@@H]3[C@H]2C(=O)NC[C@H](CCC(=O)NCc2cccnc2)N3C)cc1 the results were USP10 block inactive, UCHL1 inh inactive and USP7 block inactive.
Screening Cc1ccc2[nH]c(=O)c(-c3nc4ccc(C)cn4c3NCc3ccc(F)cc3)cc2c1 returned USP10 block 47, UCHL1 inh inactive and USP7 block 51.
O=C(CSc1nnc(CNC(=O)c2ccccc2F)o1)Nc1ccc(OC(F)(F)F)cc1 was read as USP10 block inactive, UCHL1 inh inactive and USP7 block inactive.
Screening O=C1Nc2ccccc2C(=O)C1C(c1ccc(Cl)cc1)C1C(=O)Nc2ccccc2C1=O (stereo unspecified) returned USP10 block 54, UCHL1 inh inactive and USP7 block inactive.
COc1cccc(C(=O)Nc2ccc(SC(C(=O)Nc3ccccc3)c3ccccc3)cc2)c1 (stereo unspecified) was read as USP10 block inactive, UCHL1 inh inactive and USP7 block inactive.
Screening CCCCCCCCCCCCCCCc1cc(O)cc(O)c1C(=O)O returned USP10 block 63, UCHL1 inh inactive and USP7 block inactive.
Cc1ccc2nc(NC(=O)c3ccccc3OCc3ccccc3Cl)sc2c1 was read as USP10 block inactive, UCHL1 inh inactive and USP7 block inactive.
For CCC(=O)N1c2ccccc2NC2=C(C(=O)CC(c3cccc([N+](=O)[O-])c3)C2)C1c1ccco1 (stereo unspecified) the results were USP10 block inactive, UCHL1 inh inactive and USP7 block inactive.
Screening Cc1cc(C(=O)N2CCc3nc4scc(C)c4c(=O)n3CC2)on1 returned USP10 block inactive, UCHL1 inh inactive and USP7 block inactive.
COc1cccc(C(=O)Nc2ccc(SC(C)C(=O)Nc3ccc(C(N)=O)cc3)cc2)c1 (stereo unspecified) was read as USP10 block 36, UCHL1 inh inactive and USP7 block inactive.
`O=S(=O)(Nc1cccc(-c2nnc(Cc3ccc4c(c3)OCO4)o2)c1)c1ccccc1` gave USP10 block inactive, UCHL1 inh inactive and USP7 block inactive.
`Cc1ccc(CNC(=O)Cn2c(=O)c3sccc3n(CC(=O)Nc3ccc4c(c3)OCCO4)c2=O)cc1` gave USP10 block inactive, UCHL1 inh inactive and USP7 block inactive.
For Cc1nc(N2CCCC2)ncc1-c1cc(=O)[nH]c(Nc2ccc(Cl)cc2Cl)n1 the results were USP10 block 51.3, UCHL1 inh inactive and USP7 block inactive.
Screening COc1ccc(-c2ccc(C#N)c(SCc3cc4c(cc3Cl)OCO4)n2)cc1 returned USP10 block inactive, UCHL1 inh inactive and USP7 block inactive.
Screening Nc1c(C(=O)NCc2ccc3c(c2)OCO3)nnn1Cc1ccc(Br)cc1F returned USP10 block 31, UCHL1 inh inactive and USP7 block inactive.
`CCn1c(-c2nnc(SCC(=O)NCCc3nc4ccccc4[nH]3)o2)cc2ccccc21` gave USP10 block inactive, UCHL1 inh inactive and USP7 block 46.
For COc1ccccc1-c1nc2c3c(C)c(C)n(Cc4cccnc4)c3ncn2n1 the results were USP10 block inactive, UCHL1 inh inactive and USP7 block inactive.
`Cc1ccc(C(=O)NCCc2nc(-c3ccc4c(c3)OCO4)n[nH]2)cc1F` gave USP10 block inactive, UCHL1 inh inactive and USP7 block inactive.
`COc1cc(OC)cc(-n2c(=O)c3sccc3n(CC(=O)Nc3ccc(C)cc3)c2=O)c1` gave USP10 block inactive, UCHL1 inh inactive and USP7 block inactive.
`COC(=O)c1ccc(C2c3[nH]c4ccccc4c3C[C@@H]3C(=O)N(c4ccc5c(c4)OCCO5)C(=O)N23)cc1` (stereo partly specified) gave USP10 block 48, UCHL1 inh inactive and USP7 block inactive.
For O=C(Cn1c(=O)c2sccc2n(CC(=O)NCCC2=CCCCC2)c1=O)NCc1ccccc1Cl the results were USP10 block 37, UCHL1 inh inactive and USP7 block inactive.
Screening CC(=O)c1cc(-c2ccc(F)cc2)n(CC(=O)NCc2ccc(N(C)C)cc2)c1C returned USP10 block inactive, UCHL1 inh inactive and USP7 block inactive.
COc1ccc(OC)c(C2CCCN2CC(=O)NC2CCCCC2)c1 (stereo unspecified) was read as USP10 block inactive, UCHL1 inh inactive and USP7 block inactive.
`Cc1ccc(NC(=O)COc2ccc(-c3nc(C(C)C)no3)cc2)c(F)c1` gave USP10 block inactive, UCHL1 inh inactive and USP7 block inactive.
`Cc1ccc(Cn2c(=O)n(CCC(=O)NCCc3ccccc3)c(=O)c3ccccc32)cc1` gave USP10 block inactive, UCHL1 inh inactive and USP7 block inactive.
